In all, about 220,000 compounds went through this assay and about 1,100 (0.5%) were called active. What follows is part of a selection rich in actives, with near analogues and random picks from the rest. Unmarked numbers belong to inactive results.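 The calls were made as follows: active = inhibition above about 30% (limit read from the data); inactive = the rest.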

The values below come from PubChem BioAssay AID1274 (Emory University Molecular Libraries Screening Center, 2008).

This test deals with Neutrophil cytosol factor 1 (Homo sapiens) (UniProt P14598). The experiment in a line: blockers of p47phox binding to p22phox – biochemical, uHTS, NADPH oxidase regulatory subunit, primary screen (AID 1274).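 Also: 0% = p47phox with labelled peptide and 100% = labelled peptide alone.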 To be noted: p47phox/p22phox peptide binding, fluorescence polarization, 2 h; at 24.7 µM; active compounds read high.
Neutrophil cytosol factor 1 (Homo sapiens), sequence (P14598 whole entry, looked up): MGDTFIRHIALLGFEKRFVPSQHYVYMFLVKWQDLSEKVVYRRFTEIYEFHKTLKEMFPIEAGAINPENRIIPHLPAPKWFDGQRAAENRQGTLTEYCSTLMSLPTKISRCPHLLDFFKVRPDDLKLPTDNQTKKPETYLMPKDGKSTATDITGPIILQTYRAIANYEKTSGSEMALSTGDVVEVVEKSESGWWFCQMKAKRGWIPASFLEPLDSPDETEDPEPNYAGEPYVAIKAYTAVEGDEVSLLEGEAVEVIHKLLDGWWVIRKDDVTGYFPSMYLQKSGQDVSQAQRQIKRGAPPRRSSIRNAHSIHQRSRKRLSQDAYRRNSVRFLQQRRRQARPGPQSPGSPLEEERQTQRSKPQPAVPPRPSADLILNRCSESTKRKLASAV
In the case of `COC(=O)N(c1ccc(OC)cc1)P1(=S)OCCC(C)O1` (stereo not given), the inhibition was 2.14%.
As for `O=C(COc1ccc2ccccc2c1)N1CCN(Cc2ccncc2)CC1`, the figure is 38.1% (active); as for `COc1ccccc1CN1CCN(C(=O)Cc2ccccc2)CC1`, 3.15%; as for `O=C(Cc1ccccc1[N+](=O)[O-])N1CCN(Cc2ccc3c(c2)OCO3)CC1`, -1.92%.
Take `COCc1cc(OC(=O)N(C)C)nc(-c2ccc(C)c(Cl)c2)n1`: the inhibition was -3.02%.
